# From PubChem BioAssay
# Target: Pro-neuregulin-1, membrane-bound isoform (Homo sapiens) (UniProt Q02297)
# Experiment: small molecules binding neuregulin-1 protein – biochemical, small-molecule microarray, fluorescence 635/667, psychiatric disease protein project, primary screen (AID 1075);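 also: score combines 667 nm spot fluorescence with signal to noise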
# Settings: NRG1 binding, 635 nm fluorescence, higher = more signal
# Pro-neuregulin-1, membrane-bound isoform (Homo sapiens), sequence (Q02297 whole entry, looked up, canonical isoform): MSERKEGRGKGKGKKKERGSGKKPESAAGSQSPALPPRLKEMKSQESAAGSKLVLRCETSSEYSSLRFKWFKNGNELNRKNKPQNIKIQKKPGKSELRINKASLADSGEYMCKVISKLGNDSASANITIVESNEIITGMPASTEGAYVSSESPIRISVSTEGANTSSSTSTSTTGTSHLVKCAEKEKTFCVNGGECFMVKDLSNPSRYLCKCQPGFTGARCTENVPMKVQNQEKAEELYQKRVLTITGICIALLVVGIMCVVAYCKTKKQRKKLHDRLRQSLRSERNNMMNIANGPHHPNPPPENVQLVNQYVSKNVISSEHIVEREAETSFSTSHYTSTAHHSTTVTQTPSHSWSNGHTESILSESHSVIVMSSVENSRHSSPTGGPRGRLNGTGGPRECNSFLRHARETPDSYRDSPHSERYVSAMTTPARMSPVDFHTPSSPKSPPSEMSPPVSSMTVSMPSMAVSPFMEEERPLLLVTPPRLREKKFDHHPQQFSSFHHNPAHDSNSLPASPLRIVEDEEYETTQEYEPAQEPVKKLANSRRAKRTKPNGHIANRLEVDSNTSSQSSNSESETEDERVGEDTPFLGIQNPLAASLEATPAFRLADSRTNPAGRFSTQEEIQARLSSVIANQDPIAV
row,Compound,composite z-score
1,CCOC(=O)C1=CCC(C(C)(C)C)N(S(=O)(=O)c2ccc(C)cc2)C1 (centres undefined),0.673
2,CCCCC=C[C@@H](NC(=O)c1ccco1)c1ccccc1,0.783
3,CC(C)(C)N1CC=CC23O[C@@H]4C=CCOC(=O)[C@@H]4[C@H]2C(=O)N(CCCCCO)[C@@H]3C1=O (some centres undefined),0.978
4,O=C1C=CC(=O)[C@@H]2CC(COc3ccccc3)=C3[C@@H](CCc4ccccc4)OB(O)C[C@@H]3[C@H]12,-0.18
5,Cc1ccccc1C(O)C1C=CC2C(=O)N(C)C(=O)C2N1N1CCCCC1 (centres undefined),1.42
6,CCOC(=O)C[C@H]1[C@H](OC(=O)c2ccc(C(=O)c3ccccc3)cc2)[C@@H](NC(=O)C2CCCCC2)c2cc(OCCCO)ccc2N1C(=O)c1ccccc1,0.857
7,Cc1ccc(S[C@]2(C(=O)NCC(C)C)CC(=O)N(Cc3ccccc3Cl)[C@@H]2c2ccc(CO)cc2)cc1,-0.612
8,COc1cccc(C(=O)O[C@H]2CC[C@]3(C)C4=C(CCC3C2(C)C)[C@]2(C)CC[C@H]([C@H](C)CCCC(C)C)[C@@]2(C)CC4)c1 (some centres undefined),0.103

# System: Neuregulin-1 EGF-like domain
# Experiment: small molecules binding NRG1 EGF domain – biochemical, small-molecule microarray, 635 nm fluorescence, primary screen (AID 1081);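 also: binding of the protein to compounds printed on small-molecule microarray slides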
# Settings: higher = more signal
row,Compound,composite z-score
1,O=c1cccc(CCc2ccccc2)o1,1.16
2,COc1ccc([Si](C)(C)[C@H]2[C@H](CCn3cc(CCO)nn3)O[C@@]3(C(=O)N(Cc4ccc(N5CCOC5=O)cc4)c4ccccc43)[C@@H]2C)cc1,1.07
3,C=CC[C@@H](OC(=O)Nc1ccc(OC)cc1)c1ccc(O)c2ccccc12,1.08
4,CC(c1ccccc1)C(O)C1C=CC2C(=O)NC(=O)C2N1Nc1ccccn1 (centres undefined),1.33
5,CC(C)CNC(=O)[C@@H]1c2ccccc2C(=O)N(Cc2cc(C(F)(F)F)cc(C(F)(F)F)c2)[C@H]1c1ccc(CO)cc1,0.401
6,C[C@]1(C(=O)NCc2ccccc2)c2ccccc2C(=O)N(Cc2cc(F)cc(C(F)(F)F)c2)[C@H]1c1ccc(CO)cc1,1.26
7,O=C1O[C@H](c2ccccc2)[C@H](c2ccccc2)N2[C@H]1[C@@H](C(=O)Nc1nc3ccccc3s1)[C@]1(C(=O)Nc3ccccc31)[C@H]2c1ccc(O)cc1,1.25
8,CN(C)CCCNC(=O)[C@@]1(Cc2ccccc2I)c2ccccc2C(=O)N(Cc2ccccc2C(F)(F)F)[C@H]1c1ccc(CO)cc1,1.23
9,CCCCCN1CC=CC23O[C@@H]4C=CCOC(=O)[C@@H]4[C@H]2C(=O)N(CCCO)[C@@H]3C1=O (some centres undefined),1.27
10,C=C(CCCC)/C(=C/C[C@H](OC(C)=O)c1ccc(CO)o1)c1cnc2ccccc2c1,1.26
11,CC(C)NC(=O)[C@@]1(Cc2ccccc2I)c2ccccc2C(=O)N(Cc2ccccc2)[C@H]1c1ccc(CO)cc1,0.986
12,O=C1C2C=CC(C(O)c3ccc(B(O)O)cc3)N(Nc3ccccc3)C2C(=O)N1c1ccccc1 (centres undefined),-0.401
13,O=C1C[C@]2(c3ccc([N+](=O)[O-])cc3)C(=O)N(CC(F)(F)F)c3cc(CO)ccc3[C@H]2N1CC12CC3CC(CC(C3)C1)C2,0.988
14,N#Cc1ccc(NN2C(C(O)c3cccs3)C=CC3C(=O)N(c4ccccc4)C(=O)C32)cc1 (centres undefined),1.06
15,COCCOC(=O)N1C(=O)[C@@]2(c3cc(C#CCNC(N)=O)ccc31)[C@H](C(=O)N1CCc3cc(OC)c(OC)cc3C1)[C@H]1C(=O)O[C@H](c3ccccc3)[C@H](c3ccccc3)N1[C@@H]2c1ccc(OCCO)cc1,0.172
16,CC(=O)Nc1cc(Br)ccc1C(=O)O,0.748
17,C=CCOC(=O)[C@@H]1[C@H]2C(=O)O[C@H](c3ccccc3)[C@H](c3ccccc3)N2[C@H](c2ccc(OCCOC(=O)[C@@H]3C[C@@H]4C(=O)N[C@@H](Cc5ccccc5)C(=O)N4[C@@H]3c3cccc(OCCO)c3)cc2)[C@@]12C(=O)Nc1ccc(I)cc12,1.06
18,[N-]=[N+]=NCc1ccccc1C[C@]1(C(=O)O)N=C(c2ccc(OCCCO)cc2)O[C@H]1c1ccccc1CN=[N+]=[N-],1.16

row,Compound,composite z-score
1,NCCCCCNC(=O)[C@H]1C[C@H]2C(=O)NCC(=O)N2[C@H]1c1cccc(OCCO)c1,1.43
2,COc1cc2c(cc1OC)CN(C(=O)[C@@H]1[C@H]3C(=O)O[C@H](c4ccccc4)[C@H](c4ccccc4)N3[C@H](c3ccccc3OCCO)[C@@]13C(=O)Nc1ccc(C#CCNC(N)=O)cc13)CC2,1.07
3,C=C(COC)C(=O)CC[C@H](OC(C)=O)c1cccc(OCCO)c1,-0.208
4,CCOC(=O)C[C@H]1[C@H](OC(=O)Cc2ccc3c(c2)OCO3)[C@@H](NC(=O)C2CCCCC2)c2cc(OCCCO)ccc2N1C(=O)Cc1ccc(OC)cc1,0.86
5,COCCOC(=O)N1C(=O)[C@@]2(c3cc(C#CCNC(N)=O)ccc31)[C@H](c1ccc(OCCO)cc1)N1[C@H](c3ccccc3)[C@H](c3ccccc3)OC(=O)[C@H]1[C@@H]2C(=O)N1CCc2cc(OC)c(OC)cc2C1,0.371
6,COCCOC(=O)N1C(=O)[C@@]2(c3cc(C#CC4(O)CCCCCC4)ccc31)[C@H](C(=O)N1CCCCCCC1)[C@H]1C(=O)O[C@H](c3ccccc3)[C@H](c3ccccc3)N1[C@@H]2c1ccccc1OCCO,1.28
7,C=C(COC)/C(=C/C[C@H](OC(=O)c1ccncc1)c1cccc(OCCO)c1)c1cc(C(=O)OC)ccc1OC,1.27
8,COc1c(C)cc(-c2cc3c(c(-c4ccc(Oc5ccccc5)cc4)n2)[Si](C(C)C)(C(C)C)OC3)cc1C,-1.06
9,CCOC(=O)C1=CCC(c2ccc(C#N)cc2)N(S(=O)(=O)c2ccc(C)cc2)C1 (centres undefined),1.27
10,CCOC(=O)C1=C[C@@H](C(C)C)N(S(=O)(=O)c2ccc(C)cc2)[C@H]1c1ccc(C(C)C)cc1,0.683
11,CCOC(=O)C1=CCC(C(C)(C)C)N(S(=O)(=O)c2ccc(C)cc2)C1 (centres undefined),1.19
12,CCCCC=C[C@@H](NC(=O)c1ccco1)c1ccccc1,-0.628
13,CC(C)(C)N1CC=CC23O[C@@H]4C=CCOC(=O)[C@@H]4[C@H]2C(=O)N(CCCCCO)[C@@H]3C1=O (some centres undefined),1.33
14,O=C1C=CC(=O)[C@@H]2CC(COc3ccccc3)=C3[C@@H](CCc4ccccc4)OB(O)C[C@@H]3[C@H]12,0.184
15,Cc1ccccc1C(O)C1C=CC2C(=O)N(C)C(=O)C2N1N1CCCCC1 (centres undefined),1.38
16,CCOC(=O)C[C@H]1[C@H](OC(=O)c2ccc(C(=O)c3ccccc3)cc2)[C@@H](NC(=O)C2CCCCC2)c2cc(OCCCO)ccc2N1C(=O)c1ccccc1,0.95
17,Cc1ccc(S[C@]2(C(=O)NCC(C)C)CC(=O)N(Cc3ccccc3Cl)[C@@H]2c2ccc(CO)cc2)cc1,-0.232
18,COc1cccc(C(=O)O[C@H]2CC[C@]3(C)C4=C(CCC3C2(C)C)[C@]2(C)CC[C@H]([C@H](C)CCCC(C)C)[C@@]2(C)CC4)c1 (some centres undefined),0.181
